Screening results from PubChem BioAssay.
HttQ103 aggreg: qHTS Multiplex Assay to Identify Dual Action Probes in a Cell Model of Huntington: Aggregate Formation (GFP); PC12 HttQ103-GFP aggregates, Acumen cytometry, 40 h; Potency, µM (doses to about 46.1 µM), usual class: inhibitors; hit rate 1.1% among 220,000; AID 1688, 2009; also: nearly all actives have a fitted effect of over 60% in size
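PC12/HTTQ103-GFP, ecdysone-inducible; teb 100 nM; cpd qHTS titration; GFP aggregates read on laser cytometer, Ex 488/Em 500-530 nm.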
HTT cytoprotect: qHTS Multiplex Assay to Identify Dual Action Probes in a Cell Model of Huntington: Cytoprotection (ATP) | PC12 HTT-Q103 induced, cytoprotection, ATP luminescence, 40 h | Potency, µM (series often up to 56.4 µM), hits mostly activators | hit rate 0.14% among 230,000 | AID 1471, 2008; also: nearly all actives have a fitted effect of over 45% in size
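Rat PC12, Q103 Htt exon1-GFP fusion, ecdysone promoter; tebufenozide inducer 100 nM final; compound titration; qHTS, 1500 cells/well; ATPlite luminescent read.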
ALDH1A1 block: qHTS Assay for Inhibitors of Aldehyde Dehydrogenase 1 (ALDH1A1); Aldehyde dehydrogenase 1A1 (Homo sapiens), P00352; Purified ALDH1A1, NADH fluorescence, propionaldehyde substrate; Potency, µM (doses to about 75.3 µM), actives largely listed as inhibitors; hit rate 7.3% among 220,000; AID 1030, 2008; active = well fitted inhibition curve with a large enough effect, not every such curve was filed as active; inconclusive = small, poorly fitted or top-dose-only effect, or another doubt; inactive = no such curve, though single readings can be large or run the other way
Target sequence (P00352 whole entry, looked up): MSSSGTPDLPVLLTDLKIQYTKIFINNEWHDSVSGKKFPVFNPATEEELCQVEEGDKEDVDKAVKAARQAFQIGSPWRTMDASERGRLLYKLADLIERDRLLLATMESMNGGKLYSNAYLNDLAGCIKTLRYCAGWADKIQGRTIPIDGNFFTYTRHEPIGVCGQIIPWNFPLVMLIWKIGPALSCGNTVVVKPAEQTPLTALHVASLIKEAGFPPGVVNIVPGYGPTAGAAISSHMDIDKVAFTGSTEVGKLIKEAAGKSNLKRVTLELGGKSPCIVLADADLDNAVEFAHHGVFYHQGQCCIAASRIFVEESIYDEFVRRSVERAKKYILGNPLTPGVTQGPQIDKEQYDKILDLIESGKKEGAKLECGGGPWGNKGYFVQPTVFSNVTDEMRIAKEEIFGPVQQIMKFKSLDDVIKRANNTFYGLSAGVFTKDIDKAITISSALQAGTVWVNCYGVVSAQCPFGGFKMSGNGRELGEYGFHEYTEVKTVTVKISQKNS
HPGD inh: qHTS Assay for Inhibitors of HPGD (15-Hydroxyprostaglandin Dehydrogenase); AID 894, 2007; Potency, µM, hits mostly inhibitors; hit rate 4.3% among 150,000; purified HPGD, NADH fluorescence kinetic, PGE2 substrate; active = well fitted inhibition curve with a large enough effect, not every such curve was filed as active; inconclusive = small, poorly fitted or top-dose-only effect, or another doubt; inactive = no such curve, though single readings can be large or run the other way
Target sequence (P15428 whole entry, looked up): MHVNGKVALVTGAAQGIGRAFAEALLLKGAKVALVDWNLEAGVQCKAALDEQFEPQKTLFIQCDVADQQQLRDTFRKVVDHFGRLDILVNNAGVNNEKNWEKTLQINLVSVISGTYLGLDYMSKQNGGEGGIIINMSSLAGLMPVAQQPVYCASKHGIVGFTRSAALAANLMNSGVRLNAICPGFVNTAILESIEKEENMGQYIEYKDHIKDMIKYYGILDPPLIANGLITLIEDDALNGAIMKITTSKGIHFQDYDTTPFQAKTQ
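20 nM HPGD preincubated 15 min at room temperature with compound in 50 mM Tris-HCl pH 8, 0.01% Tween 20. Started with 1 mM NAD+ and 30 uM prostaglandin E2; NADH fluorescence (360/450 nm) read 5 times over 30-s intervals, last minus first.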
IMPase Li cell: qHTS Assay for Identifying the Cell-Membrane Permeable IMPase Inhibitors: Potentiation with Lithium. hit rate 0.35% among 210,000. CHO-M1 cells, IP1 TR-FRET (IP-One), carbachol + lithium. Potency, µM (series often up to 59.4 µM), most hits filed as inhibitors;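 also: IP1 builds up when IMPase is blocked and the TR-FRET signal falls; nearly all actives have a fitted effect of over 50% in size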
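Steps: plate 2000 CHO-M1 cells per well and culture 16–30 h; add compound and lithium; incubate 30 min, 37C; add d2-IP1 tracer and Eu cryptate anti-IP1 antibody in lysis buffer; read after 10 min at room temperature.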
IMPase inh: qHTS Assay for Identifying the Cell-Membrane Permeable IMPase Inhibitors; CHO-M1 cells, IP1 accumulation, HTRF TR-FRET ratio; AID 901, 2007; 120,000 tested, under 10 active; inhibition (IP1 accumulation), % at 46.1 µM; active = well fitted curve in the direction sought with a large enough effect in the signal ratio, not every such curve was filed as active; inconclusive = small, poorly fitted or top-dose-only effect, or a change in a side signal; inactive = no such curve, though single readings can be large or run the other way; the % refers to the signal ratio;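 also: cells stimulated with carbachol in lithium chloride buffer; higher means more IMPase inhibition seen as more IP1 and lower FRET ratio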
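Measured: the HTRF emission ratio (665/620 nm) plus the 620 nm donor channel, each fitted to the Hill equation to give AC50. Cells were CHO-M1 given compounds up to 46 uM and a 30 min carbachol stimulation at 37C.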
A number is an active result; - = inactive; ? = inconclusive; . = not tested or not shown; [ ] = dose if it differs, or a comment. In the library only some 9.4% were active in any assay of this set; here they are far more common. Unless noted, calls follow the shape of the dose curve; as a rule, active = well fitted curve in the direction sought with a large enough effect; inconclusive = small, poorly fitted or top-dose-only effect, or another doubt; inactive = no such curve, though single readings can be large; an effect the other way counts as inactive or inconclusive.

SMILES	HttQ103 aggreg	HTT cytoprotect	ALDH1A1 block	HPGD inh	IMPase Li cell	IMPase inh
CC(C)=C[C@H]1[C@@H](COC(=O)c2ccccc2Cl)C1(C)C	.	-[10 µM]	-[13.5 µM]	-	-	.
O=C(CCN1C(=O)c2ccccc2S1(=O)=O)Nc1ccc2c(c1)OCCO2	-	-	6.31µM	-	-	-
CCc1ccc(N(C(=O)c2csnn2)C(C(=O)NC(C)(C)C)c2cccnc2)cc1 (configuration not stated)	-[9.22 µM]	-[10 µM]	13µM	.	-	.
Nc1ccc(N2CCOCC2)c2nonc12	-[9.22 µM]	-[10 µM]	20µM	.	-	.
COCc1cc(C)nc2sc(C(=O)N3CCCCC3)c(N)c12	-	-	18µM	0.25µM	-	-
CC(=O)N1CCC[C@@]2(CCN(c3ccncc3)C2)C1	.	-	-	-	?	.
CC(C)=CCC/C(C)=C/CO/N=C1/C[C@@H](O)[C@@H](O)[C@@H]2[C@@H]3C(=O)N(C[C@@H]4CCCO4)C(=O)[C@H]3CC[C@@H]12	.	-[10 µM]	-[13.5 µM]	.	.	.
Cc1ccc(CNc2ncc(-c3ccc4c(c3)OCO4)n2C)cc1	-	-	15.8µM	-	-	-
CCC(C)c1ccc(NC(=S)NCc2cccnc2)cc1 (configuration not stated)	-	-[10 µM]	15.8µM	?	-	-
COC(=O)c1cc(NC(=O)C2CC=CCC2C(=O)O)cc(C(=O)OC)c1 (configuration not stated)	-	-[0.074 µM]	12.6µM	-	-	-
O=C(Cn1cc(C(F)(F)F)cc(Cl)c1=O)NCCc1ccccc1	-	-[1.9 µM]	-	-	-	-
NCCC[C@@H](CC(=O)N[C@@H]1CCNC[C@H]1C(=O)N[C@H](CC(=O)N[C@@H](CCC(=O)O)CC(=O)O)Cc1c[nH]c2ccccc12)NC(=O)C[C@H](CO)NC(=O)[C@@H]1CCCC[C@H]1N	.	-	-	-	-	.
CCc1nc(Nc2ccc3c(c2)OCCO3)c2oc3ccccc3c2n1	-[9.22 µM]	-	25.1µM	-	-	-
C=CCn1c(SC(C)C(N)=O)nc2sc(CC)cc2c1=O (configuration not stated)	-	.	8.9µM	.	-	.
C/C(=N\Nc1cccc(Cl)c1)c1ccncc1	-	-	-	.	-	.
CCN1C(=O)[C@H]2[C@H]3[C@H](O)[C@H](O)C/C(=N/O[C@@H](C)CN4CCCCc5nc(C)c(C)cc54)[C@@H]3CC[C@@H]2C1=O	.	-[10 µM]	-[13.5 µM]	.	.	.
COc1ccc2c(c1)CCC1C2CC[C@]2(C)[C@H](NCCCCCCN3C(=O)C=CC3=O)CC[C@@H]12 (some centres not stated)	.	-[1.9 µM]	.	.	.	-
O=S(=O)(O)c1cc(O)c2c(O)c(N=Nc3cccc4ccccc34)c(S(=O)(=O)O)cc2c1	.	-[10 µM]	-[13.5 µM]	-	-	.
C/C(=N\NS(=O)(=O)c1ccc(C)c([N+](=O)[O-])c1)c1ccc2c(c1)OCO2	-	-	22µM	.	-	.
O=C(NC(NC(=S)Nc1ccc(Cl)cc1)C(Cl)(Cl)Cl)c1ccco1 (configuration not stated)	-	.	?	-	-	.
O=C(COC(=O)C1(c2ccc(F)cc2)CCCC1)N1CCN(C(=O)c2ccco2)CC1	-	-	20µM	-	-	-
O=C(CNC(=O)c1cccc(F)c1)N/N=C/c1cc(Br)ccc1OC(=O)/C=C/c1ccco1	8.9µM	.	?	-	-	.
COc1ccc(-c2nc(SCC(=O)NC3CCCC3)c(-c3ccccc3)[nH]2)cc1OC	.	.	.	.	.	-
CCN1C(=O)c2cccc3c(S(=O)(=O)Nc4ncccc4C)ccc1c23	-	-	10µM	-	-	-
CN(C)CCCn1c(SCC(=O)Nc2sc3c(c2C#N)CCCC3)nnc1-c1ccncc1	-	-	7.1µM	-	-	-
SMILES	HttQ103 aggreg	HTT cytoprotect	ALDH1A1 block	HPGD inh	IMPase Li cell	IMPase inh
N#CCCn1c(=O)c(-c2cccs2)nc2cnc(N3CCNCC3)nc21	.	?	?	?	-	.
CCCCOc1ccc(S(=O)(=O)N2CCN(c3ccccc3OCC)CC2)cc1	.	.	.	.	.	-
Cn1c(=O)c2c(nc(CN3CCN(CCO)CC3)n2Cc2cccc3ccccc23)n(C)c1=O	-	-[0.074 µM]	4.5µM	-	-	-
CN(C)Cc1ccccc1-c1cncnc1NC1CC1	.	-	-	-	-	.
O=C(O)Cc1sc(NCc2ccco2)nc1-c1ccccc1	-[9.22 µM]	-[10 µM]	3.5µM	.	.	.
COc1ccc(-c2cc(-c3n[nH]c(=S)n3-c3cccc4ccccc34)[nH]n2)cc1	-[9.22 µM]	-[10 µM]	-	.	-	.
COc1ccc(-c2csc3nc(-c4ccc(F)cc4)oc(=O)c23)cc1OC	.	.	.	.	.	-
COC(=O)c1c(C)nc(C)c(C(=O)OC)c1-c1ccc(OC)c(OC)c1	.	.	-	.	-	.
COCCCNC(=O)CSc1nc(-c2ccc(OC)cc2)[nH]c1-c1ccc(OC)cc1	.	.	.	.	.	-
CCCCC(=O)N/N=C/c1ccc(N2CCOCC2)c([N+](=O)[O-])c1	-	.	11.2µM	-	-	.
Cc1ccc(S(=O)(=O)CCC(=O)O)cc1C	-	-[1.9 µM]	8.91µM	-	-	-
COc1cccc(C(=O)N(Cc2nc(-c3ccc(C)cc3)no2)C(C)C)c1	-	-[0.074 µM]	?	-	-	-
N#Cc1sc2nc(-c3cccs3)cc(-c3ccc(Cl)cc3)c2c1N	-	-	-	-	10µM	?
O=C(O)[C@@H]1[C@@H](C(=O)Nc2ccccc2)[C@@H]2C=C[C@@H]1O2	.	-[10 µM]	-[13.5 µM]	-	-	.
COc1ccccc1CN1CC[C@@]2(CCCN(S(C)(=O)=O)C2)C1	.	-	-	-	-	.
CCN1CCN(C(C)C(=O)Nc2c(C)n(C)n(-c3ccccc3)c2=O)CC1 (configuration not stated)	-	-	22µM	-	-	-
COc1cc(NC(=S)Nc2cccc(Cl)c2Cl)c(OC)cc1Cl	-	-	-	.	.	-
O=C(c1ccc(S(=O)(=O)N2CCCCCC2)cc1)N1CCN(c2ccccn2)CC1	-	-	12.6µM	-	-	-
